# Screening data: PubChem BioAssay, The Scripps Research Institute Molecular Screening Center
# HTR5A inv ctr: HTR5A inverse agonism, opioid heterodimer counter-screen | P47898 | HTR5A cell line, luminescence | inhibition, % at 9.3 µM | 340,000 tested, 0.083% active | AID 504634; in the data active = inhibition mostly above about 23%, no sharp cut-off; inactive = mostly below about 18%
# HTR5A ag ctr: HTR5A agonism, opioid heterodimer counter-screen | P47898 | HTR5A agonist assay, luminescence, cell-based | activation, % at 9.3 µM | 340,000 tested, 0.61% active | AID 504692; in the data active = activation mostly above about 9.5%, no sharp cut-off; inactive = mostly below about 7.6%
# MOR-DOR ag: OPRM1-OPRD1 heterodimerization agonism; P35372+P41143; cells, luminescence; activation, % at 9.3 µM; 340,000 tested, 0.3% active; AID 504326; in the data active = activation above about 18%
# Target sequence (P35372 whole entry, looked up): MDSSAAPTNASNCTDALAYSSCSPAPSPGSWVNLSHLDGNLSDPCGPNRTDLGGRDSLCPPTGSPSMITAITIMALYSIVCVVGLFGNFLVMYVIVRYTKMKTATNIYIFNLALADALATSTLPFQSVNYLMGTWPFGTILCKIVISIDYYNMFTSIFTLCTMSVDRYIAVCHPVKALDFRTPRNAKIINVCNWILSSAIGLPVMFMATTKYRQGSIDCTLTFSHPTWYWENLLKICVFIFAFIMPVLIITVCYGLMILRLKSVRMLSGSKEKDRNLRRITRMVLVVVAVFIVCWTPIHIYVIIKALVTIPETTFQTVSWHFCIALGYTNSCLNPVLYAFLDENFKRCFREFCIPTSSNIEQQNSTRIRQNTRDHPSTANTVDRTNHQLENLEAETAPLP
# Target sequence (P41143 whole entry, looked up): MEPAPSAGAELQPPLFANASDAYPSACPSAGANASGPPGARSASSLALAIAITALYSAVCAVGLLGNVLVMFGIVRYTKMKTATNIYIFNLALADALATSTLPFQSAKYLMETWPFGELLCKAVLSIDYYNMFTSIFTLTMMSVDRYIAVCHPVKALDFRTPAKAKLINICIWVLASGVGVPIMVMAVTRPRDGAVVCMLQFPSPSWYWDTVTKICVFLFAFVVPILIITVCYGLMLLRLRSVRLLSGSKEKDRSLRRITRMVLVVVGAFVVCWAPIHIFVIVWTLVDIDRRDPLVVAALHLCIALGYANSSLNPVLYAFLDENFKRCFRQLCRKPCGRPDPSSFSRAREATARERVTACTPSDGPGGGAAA
# MOR-DOR inv ag: mu-delta opioid heterodimer inverse agonism. 340,000 tested, 0.21% active. AID 504357. inhibition, % at 9.3 µM. cell-based MOR-DOR heterodimer luminescence. P35372+P41143; in the data active = inhibition above about 22%, passing the limit was not always enough
# A number is an active result; . = inactive. Hits are enriched below; roughly 1.1% of the tested compounds scored in any of these assays.
SMILES,HTR5A inv ctr,HTR5A ag ctr,MOR-DOR ag,MOR-DOR inv ag
Cc1cccc(OC(=O)c2ccc3nccnc3c2)c1,.,9.4,.,.
O=C(NC1CCCCC1)c1ccc([N+](=O)[O-])o1,.,.,.,.
COc1ccccc1NS(=O)(=O)c1ccc(OC)c(OC)c1,.,10.2,.,.
N#CC(C#N)=C1C=CC=CN1/C(=C\c1ccco1)C(=O)c1ccc(Br)cc1,.,.,.,29
N/C(Cc1ccc(Cl)cc1)=N\OC(=O)c1ccc2ccccc2c1,.,33.6,27.1,.
O=C(NCc1ccc2c(c1)OCO2)C1CC(=O)N(CCc2ccccc2)C1 (stereo not drawn),.,.,.,.
COc1ccccc1NC(=O)Nc1nnc(C(C)c2ccccc2)s1 (stereo not drawn),.,11.5,.,.
C/C(NC(=O)c1cccs1)=C1\C(=O)C[C@@H]2[C@H]1C2(C)C,.,.,.,.
CCCCN(CC)C(=O)c1cc2c(=O)[nH]c3ccc(C)cc3c2s1,.,.,.,.
Cc1ccc(NC(=O)COC(=O)C2CC2(Cl)Cl)cc1C (stereo not drawn),.,9.0,.,.
O=C(CCl)N=c1sccn1Cc1cccc2ccccc12,.,73,74,.
COc1cccc(/C=C(/C(=O)OCC(=O)NCC2CCCO2)c2ccccc2)c1 (stereo not drawn),.,11.0,.,.
CC1Cc2ccccc2N1C(=O)COC(=O)c1cccnc1Cl (stereo not drawn),.,11,.,.
C/C(=N\N=c1/sc2ccccc2n1C)c1ccccn1,.,.,.,.
O=C(Cc1ccc(Br)cc1)N1CCN(C(=O)c2ccco2)CC1,.,.,.,.
CC1CCN(CCCNC(=O)C2CCN(S(=O)(=O)N3CCCCC3)CC2)CC1,.,.,.,.
O=C1C(=O)N(CCN2CCOCC2)C(c2ccccn2)/C1=C(/O)c1ccccc1 (stereo not drawn),.,11.8,.,.
CCOC(=O)c1cnc(SCC#N)nc1N,.,.,.,.
N#CC(C#N)=C1C=CC=CN1/C(=C\c1ccco1)C(=O)c1ccccc1,.,.,.,36
COc1ccc(-n2c(C)cc(/C=C3/SC(=S)N(C)C3=O)c2C)cc1,.,.,.,.
O=C(Nc1ccc(-c2nc3ccccc3[nH]2)cc1)c1ccc2c(c1)OCO2,.,12.7,.,.
CSc1ccccc1C(=O)NCC(c1ccco1)N(C)C (stereo not drawn),.,.,.,.
CCCOC(=O)c1c(NC(=O)CCCn2nc([N+](=O)[O-])c(Cl)c2C)sc(C(=O)OC)c1C,.,.,.,.
CCN(CC)CCOC(=O)C1(c2ccccc2)CCOCC1,.,11,.,.
O=Nc1c(O)c2ccccc2c2ccccc12,.,12.3,.,.
SMILES,HTR5A inv ctr,HTR5A ag ctr,MOR-DOR ag,MOR-DOR inv ag
Cc1nnc(SCC(=O)N(C)CC(=O)Nc2ccccc2Cl)s1,.,.,.,.
Cc1ccccc1Sc1ccc([N+](=O)[O-])cn1,.,.,.,.
N#Cc1c(-c2ccccc2)cc(-c2ccccc2)nc1SCc1nnc(-c2ccccc2)o1,.,12.6,.,.
COc1ccc(C(=O)SC2=NCCS2)cc1,.,12,.,.
Cc1ccc(NC(=O)Nc2sc(=S)n(C)c2C)cc1,.,.,.,.
CCOCc1nnc(NC(=O)c2cc(OC)c(OC)cc2[N+](=O)[O-])s1,.,12.1,.,.
c1cc(CNCCNCc2ccncc2)ccn1,.,.,.,.
CCOc1ccc(NC(=S)NC(=O)c2c(Cl)cnn2CC)c([N+](=O)[O-])c1,.,.,.,.
COc1c(Cl)cc(Cl)cc1/C=N/NC(=O)c1nnn(-c2nonc2N)c1CN1CCC(C)CC1,.,11.0,.,.
Cc1c(Cl)cccc1NC(=S)NCC(C)C,.,.,.,.
O=C1c2[nH]nc(-c3ccccc3O)c2C(c2cccc(Cl)c2)N1Cc1ccco1 (stereo not drawn),.,14,.,.
CCOC(=O)c1cnn(-c2ccccc2)c1NC(=O)CN1CCOCC1,.,13,.,.
O=C1C2CCCN2C(c2ccccc2)N1c1cccc(Cl)c1 (stereo not drawn),.,.,.,.
CC1(C)Oc2ccc3ccc(=O)oc3c2/C(=C/O)C1=O,.,14,.,.
C=CCNc1oc(-c2ccc(-c3ccccc3)cc2)nc1C#N,.,.,.,.
